# PubChem BioAssay AID1117280 (The Scripps Research Institute Molecular Screening Center, 2014)
# The whole screen tested about 1,100 compounds, of which fewer than 10 were called active. The list is a sample of the results. Unmarked numbers belong to inactive results.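 Rule for the calls: active = mean activation above a set limit taken from the earlier primary screen (cut at about 11% in these data); inactive = the rest.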
# Target: Transthyretin (Homo sapiens) (UniProt P02766)
# Test: compounds raising TTR promoter-driven luciferase – cell-based, luminescence, SH-SY5Y, triplicate, confirmation (AID 1117280);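 note: 0% = DMSO-treated cells and 100% = recombinant Lucia luciferase without cells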
# Conditions: SHSY5Y TTR promoter Gaussia luciferase, at 16.7 µM, hits give high values, 100% = purified Lucia enzyme wells, no cells
row,SMILES,activation
1,N=c1ccn(CC(=O)NC(N)=O)c2ccccc12,11.7% (active)
2,Brc1ccc(/C=N/N2CCN(C3c4ccccc4-c4ccccc43)CC2)s1,-0.21%
3,Cc1cccc(N2C(=O)CC(SC(N)=Nc3ccccc3)C2=O)c1 (stereo unspecified),-0.45%
4,O=C(CCC(=O)c1cccs1)NCc1ccccc1,-0.16%
5,Nc1nc(SCC(=O)Nc2ccc(Cl)c([N+](=O)[O-])c2)n[nH]1,0.36%
6,CCCCOCCCNC(=O)C[C@H]1C[C@@]2(C(=O)OC)C(=C[C@H](C(C)(C)C)O[C@@H]2C)N(CCc2ccc(OC)c(OC)c2)C1=O,-0.4%
7,O=C(NC(=O)c1ccccc1N1CCCCC1)Nc1ccc(Br)cc1,0.23%
8,Cc1cc(C)c(C#N)c(N2CCC(C(N)=O)CC2)n1,-0.71%
9,Cn1cc(CN2CCCC(CO)C2)c(-c2ccc(Oc3ccccc3)cc2)n1 (stereo unspecified),2.56%
10,N#Cc1cccc(CN2CCC(=O)N(CCO)CC2)c1,0.71%
11,CC(C)NC(=O)c1ccc(Sc2ccccc2)c([N+](=O)[O-])c1,-0.62%
12,CCOC(=O)c1cc(-c2ccc(Cl)s2)nc2c1c(C)nn2C,0.17%
13,O=C(Nc1cccc(O)c1)c1ccc(C(=O)c2ccccc2)o1,-1.44%
14,Cc1ccccc1/[N+]([O-])=C/c1ccncc1,0.64%
15,O=S(=O)(NCc1ccccc1Br)c1ccccc1Br,-0.25%
16,Cc1cccc(C)c1NC(=O)CN1C(=O)C(C)Oc2ccccc21 (stereo unspecified),-0.02%
17,CCCCN(C)CCNC(=O)C1CCCN(S(=O)(=O)c2cccc3nsnc23)C1 (stereo unspecified),0.58%
18,COc1cc(C(C)=O)ccc1OC(C)C(=O)Nc1ccc(S(=O)(=O)N2CCCC2)cc1 (stereo unspecified),0.49%
19,CCOc1ccc(N=C2NC(=O)S/C2=C\c2ccc(O)cc2)cc1,-2.11%
20,CCOC(=O)c1c(-c2ccccc2)oc2ccc(OCC(N)=O)cc12,-0.6%
21,COc1ccc(C2c3ccc(O)cc3Oc3ncn(CCCO)c(=N)c32)cc1OC (stereo unspecified),-0.83%
22,COc1cc(N2C(=O)CC3(CCCC3)CC2=O)cc(OC)c1OC,0.03%
23,O=S(=O)(NCCCN1CCOCC1)c1ccc(F)c(Cl)c1,1.67%
24,O=C(CS(=O)(=O)c1ccccc1)Nc1ccc(S(=O)(=O)Nc2ccccn2)cc1,-0.26%
25,Cc1ccc(CN2CCCOCCS2(=O)=O)cc1,0.01%
26,Cc1c(C#N)c(NC(=O)c2ccccc2)n(Cc2ccccc2)c1C,0.46%

row,SMILES,activation
1,COc1cccc(-c2cnc(C(O)c3ccccc3OC)[nH]2)c1 (stereo unspecified),-0.09%
2,C/C(CC(=O)Nc1ccc(N(C)C)cc1)=N\NC(=O)c1ccccc1F,0.83%
3,CSCCC(NC(N)=O)C(=O)N(C)CC(=O)Nc1ccc(C)cc1 (stereo unspecified),-0.85%
4,COc1ccc(S(=O)(=O)NCC(=O)NCc2cc(=O)n(C)c(=O)n2C)cc1F,-0.18%
5,Cc1nc(-c2ccc(Cl)cc2)sc1C(=O)NN,1.27%
6,CCCCc1cc(=O)oc2cc(C)cc(OCc3nn[nH]n3)c12,0.29%
7,O=C(NCCCNC(=O)c1ccccc1Cl)c1cnccn1,-0.49%
8,COc1ccc(-c2oc3ncn(Cc4ccco4)c(=N)c3c2-c2ccc(OC)cc2)cc1,-0.27%
9,C[C@H](NC(=O)C1CCN(S(=O)(=O)c2ccccc2)CC1)C(=O)NCc1ccccc1,-0.18%
10,C=C1C(C(C)C)N(C)C2=NC(c3ccccc3)CC(=O)N12 (stereo unspecified),0.07%
11,Cc1cc(C)c2nc3nc(C)cc(C)c3c(N)c2c1,9.48%
12,CCCCCc1ccc(-c2cn(Cc3ccc4ccccc4c3)nn2)cc1,-0.98%
13,COc1ccccc1N1CCN(Cc2cc(OC)c3c(c2)OCO3)CC1,1.03%
14,O=C(NNC(=O)c1cc(S(=O)(=O)N2CCCCC2)ccc1Cl)c1ccccc1O,0.18%
15,C(=N\n1cnnc1)/c1cccnc1,0.91%
16,CCOc1ccccc1NC(=O)COc1ccc(S(=O)(=O)N2CCCC2)cc1,1.24%
17,O=C1c2cccc(OCC(=O)N3N=C(c4cccs4)CC3c3ccc(F)cc3)c2CCN1Cc1ccccc1 (stereo unspecified),-0.93%
18,Cc1c(NS(=O)(=O)c2ccc(NC3CCCC3)c([N+](=O)[O-])c2)c(=O)n(-c2ccccc2)n1C,-1.51%
19,O=C(O)Cn1c(Cc2ccccc2)nc2ccccc21,-0.81%
20,CC(C)(C)C1CCC(OC(=O)CCC(=O)Nc2ccccc2)CC1 (stereo unspecified),-1.07%
21,O=C(Nc1ccccc1C(=O)N1CCCCCC1)c1ccccc1Cl,0.38%
22,O=C(O)C1OC(C(=O)O)C2C1C(F)(F)C2(F)F (stereo unspecified),0.77%
23,CCOc1ccc(NC(=O)COc2ccc(S(=O)(=O)N3CCCC3)cc2)cc1,-0.08%
24,O=C(NNC1=NCCC1)c1cccc(S(=O)(=O)N2CCCCC2)c1,0%
25,COC(=O)c1cnn2c(C(F)(F)F)cc(-c3ccco3)nc12,-0.89%
